Measurements reported in the supplement of paper PMC13380429.
Values without a mark were called inactive.

Tested on: Vero E6 infected with SARS-CoV-2
Assay: inhibition of SARS-CoV-2 cytopathic effect; higher = more antiviral protection, active = above 15
Settings: 48 h

Compound | inhibition of SARS-CoV-2 cytopathic effect (1 nM) | inhibition of SARS-CoV-2 cytopathic effect (8.33 nM) | inhibition of SARS-CoV-2 cytopathic effect (100 nM) | inhibition of SARS-CoV-2 cytopathic effect (833.33 nM) | inhibition of SARS-CoV-2 cytopathic effect (10000 nM)
CC(C)[C@H](CO)Nc1nc(Nc2cc(N)cc(Cl)c2)c2ncn(C(C)C)c2n1 [aminopurvalanol-a] | 4.14% | 0.51% | -1.34% | -0.35% | -6.98%
CCCCCCCCCCCCCCCCCC(=O)OC[C@@H](O)[C@H]1OC[C@H](O)[C@H]1O [sorbitan-monostearate] | 0.02% | -1.4% | 1.63% | 2.62% | -0.38%
COc1ccc(/C=C/C(=O)Nc2ccccc2C(=O)O)cc1OC [tranilast] | -0.23% | -1.52% | -1.22% | 0.97% | 1.42%
CCOC(=O)OC(C)OC(=O)[C@@H]1N2C(=O)[C@@H](NC(=O)[C@H](N)c3ccccc3)[C@H]2SC1(C)C (stereo not given in full) [bacampicillin] | 8.5% | 1.16% | -0.89% | -1.91% | -2.49%
O=C(O)CCCCC(CCSCc1ccccc1)SCc1ccccc1 (stereo not given) | 1.25% | 1.84% | 3.04% | 0.34% | -0.88%
CC(=O)Nc1ccc(C(=O)O)cc1 [acedoben] | -1.13% | 3.16% | 1.58% | 0.73% | 3.31%
OC[C@H]1O[C@@H](Oc2cc(O)cc(/C=C/c3ccc(O)cc3)c2)[C@H](O)[C@@H](O)[C@@H]1O [polydatin] | -1.01% | -1.06% | 1.77% | 9.49% | 2.31%
CN(C)c1ccc(-c2nc3c(N4CCN(CC(=O)Nc5nccs5)CC4)c(Cl)cnc3[nH]2)cc1 | 0.9% | -0.82% | -1.07% | 0.5% | 13.9%
OCCN1CCN(CC/C=C2/c3ccccc3Sc3ccc(Cl)cc32)CC1 [zuclopenthixol] | -1.15% | -3.42% | -1.94% | -3.61% | 8.42%
CCN(CC)CCCC(C)Nc1nc(C)cc(Nc2ccc3nc(C)cc(N)c3c2)n1 (stereo not given) | -1.23% | -0.04% | 1.43% | -0.56% | 0.17%
C[C@]12CC[C@@H]3c4ccc(O)cc4CC[C@H]3[C@@H]1C[C@@H](O)[C@@H]2O [estriol] | 2.04% | 1.38% | -1.95% | -1.63% | -0.19%
COc1cc(CCc2cc(NC(=O)c3ccc(N4CC(C)NC(C)C4)cc3)n[nH]2)cc(OC)c1 (stereo not given) | -1.78% | 1.81% | 1.04% | -1.56% | -1.21%
NS(=O)(=O)c1cc(Cl)c(Cl)c(S(N)(=O)=O)c1 [diclofenamide] | -2.99% | -2.1% | -3.44% | 0.21% | -2.7%
N#Cc1ccnc(N2C(=O)CC[C@H]2C(=O)N(c2cncc(F)c2)[C@H](C(=O)NC2CC(F)(F)C2)c2ccccc2Cl)c1 [ivosidenib] | -0.33% | 3.62% | 0.3% | 0.14% | 3.82%
CC(C)c1nnc(-c2ccc(-c3ccccc3)nc2)n1-c1cccc2nonc12 | -5.81% | -4.31% | -0.24% | 0.55% | -1.7%
Cc1sc2c(c1C)C(c1ccc(Cl)cc1)=N[C@@H](CC(=O)Nc1ccc(OCCOCCOCCOCCNc3cccc4c3C(=O)N(C3CCC(=O)NC3=O)C4=O)cc1)c1nnc(C)n1-2 (stereo not given in full) | -0.01% | -1.32% | -2.57% | 1.39% | -3.1%
Cn1cnc2c1c(=O)[nH]c(=O)n2C [theobromine] | -1.8% | 1.86% | 1.32% | 1.3% | -1.36%
O=C(NC1CCN(CCCCC2(C(=O)NCC(F)(F)F)c3ccccc3-c3ccccc32)CC1)c1ccccc1-c1ccc(C(F)(F)F)cc1 [lomitapide] | 0.13% | -1.36% | 0.35% | -1.45% | 20.9% (active)
CCN1CCN(C(=O)N[C@@H](C(=O)N[C@@H]2C(=O)N3[C@@H]2SC(C)(C)[C@@H]3C(=O)O)c2ccccc2)C(=O)C1=O [piperacillin] | -0.76% | 0.86% | -1.44% | -0.01% | 0.01%
O=C([O-])C(O)[C@H](O)[C@@H](O)[C@H](O)[C@H](O)CO.O=C([O-])C(O)[C@H](O)[C@@H](O)[C@H](O)[C@H](O)CO.[Ca+2] (stereo not given in full) [calcium-gluceptate] | -7.86% | -1.7% | -4.55% | -3.31% | -3.66%

Compound | inhibition of SARS-CoV-2 cytopathic effect (1 nM) | inhibition of SARS-CoV-2 cytopathic effect (8.33 nM) | inhibition of SARS-CoV-2 cytopathic effect (100 nM) | inhibition of SARS-CoV-2 cytopathic effect (833.33 nM) | inhibition of SARS-CoV-2 cytopathic effect (10000 nM)
Nc1ccc(S(=O)(=O)c2ccc(N)cc2)cc1 [dapsone] | -2.51% | 2.16% | 0.46% | 11.1% | 1.03%
O=c1[nH]nc2c3c(cccc13)N=C(CN1Cc3ccccc3C1)N2 | 0.7% | -0.79% | 0.78% | 0.24% | 1.13%
COc1cc(C)nc(-n2nc(C)cc2OC)n1 [epirizole] | 1.56% | 3.82% | -0.67% | 0.65% | -2.64%
O=S1(=O)OC(c2ccc(O)cc2)(c2ccc(O)cc2)c2ccccc21 [phenolsulfonphthalein] | -0.46% | -1.87% | -1.84% | -1.16% | 3.89%
CCCCCNCC(N)=O [milacemide] | 1.56% | -1.78% | 2.01% | 2.58% | -0.4%
O=C1OCCN1/N=C/c1ccc([N+](=O)[O-])o1 [furazolidone] | 2.49% | 3.22% | 2.2% | 1.08% | 0.23%
Cc1ccc(O)c([C@H](CCN(C(C)C)C(C)C)c2ccccc2)c1 [tolterodine] | 2.11% | 1.62% | 1.96% | -3.34% | -2.67%
Cc1cc(Nc2cc(C)c(C#N)c(N[C@@H](C)CCCC(C)(C)O)n2)n[nH]1 | -1.85% | -0.28% | -1.25% | -6.81% | -8.95%
O=C1NC(=O)c2c1c1c3ccccc3n3c1c1c2c2ccccc2n1C1CCC3O1 | 0.12% | 2.27% | -1.21% | 4.22% | 8.57%
Cc1ccccc1-n1c(CF)nc2ccc(N)cc2c1=O [afloqualone] | -0.9% | 0.95% | -0.71% | -0.49% | 1.46%
CN(C)c1ccc2c(c1)Sc1cc(N(C)C)ccc1N2 [leucomethylene-blue] | 2.22% | 0.11% | 0.26% | 0.69% | -7.13%
CC(C)c1ccc(NC(=O)c2cccs2)c(-c2nc3ccccc3[nH]c2=O)c1 | -1.18% | -0.5% | 0.48% | -0.61% | -1.09%
C1=N/C2=N/c3ccc(OCCN4CCCC4)c(c3)COC/C=C/COCc3cccc(c3)C(=C1)N2 [pacritinib] | -0.44% | 0.71% | 0.95% | 0.27% | -15%
O=Nc1c(O)[nH]c2c(Cl)c(Cl)ccc12 | -0.18% | -0.08% | -2.11% | -0.54% | -3.64%
O=c1ccc2ccc(O)c(O)c2o1 [daphnetin] | -1.96% | 2.35% | -2.13% | 4.54% | 2.15%
Cc1cc2c(s1)Nc1ccccc1N=C2N1CCN(C)CC1 [olanzapine] | -1.67% | -2.18% | -0.41% | 8.51% | 1.41%
COc1cccc(/C=N/N=C/c2cccc(OC)c2)c1 | -0.08% | 2.48% | -2.17% | -0.34% | 0.47%
COc1cc2c(cc1OCCCN1CCCC1)N=C(N)C21CCC1 | -1.51% | 0.76% | 0.57% | 1.84% | 1.55%
CCN(CC)CC1CCCCN1CC(=O)N1c2ccccc2C(=O)Nc2cccnc21 (stereo not given) [otenzepad] | 2.23% | 3.08% | -0.68% | 5.55% | 0.04%
